Experimental data as given in PubChem BioAssay AID485270 (The Scripps Research Institute Molecular Screening Center, 2010).
Out of some 330,000 compounds screened, about 5,800 (1.8%) were called active. Cut-off read from the data, not from the text of the source: active = inhibition mostly above about 38% (no sharp cut-off); inactive = mostly below about 40%. The entries come from a sample that favours actives as a whole.

These compounds were tested against Orexin/Hypocretin receptor type 1 (Homo sapiens) (UniProt O43613) (assay: blocks the human orexin 1 receptor (AID 485270;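 note: 0% = agonist challenge alone and 100% = reference antagonist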)). Details: OX1R-expressing cells, FRET antagonist read-out; at 6.6 µM; stronger effect = higher value.
Sequence of Orexin/Hypocretin receptor type 1 (Homo sapiens) (O43613 whole entry, looked up): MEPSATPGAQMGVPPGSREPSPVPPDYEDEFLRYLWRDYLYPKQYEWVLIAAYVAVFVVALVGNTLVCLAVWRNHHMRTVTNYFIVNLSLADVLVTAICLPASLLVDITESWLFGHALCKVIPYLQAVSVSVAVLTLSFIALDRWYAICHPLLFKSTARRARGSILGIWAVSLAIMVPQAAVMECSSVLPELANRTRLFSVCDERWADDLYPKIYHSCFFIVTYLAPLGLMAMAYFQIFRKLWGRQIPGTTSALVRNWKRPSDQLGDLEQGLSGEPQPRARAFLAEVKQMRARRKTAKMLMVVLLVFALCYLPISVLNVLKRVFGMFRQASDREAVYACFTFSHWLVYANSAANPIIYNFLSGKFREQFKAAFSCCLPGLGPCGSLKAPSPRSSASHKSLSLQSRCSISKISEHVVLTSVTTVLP

| Compound | inhibition |
| --- | --- |
| Cc1ccccc1NCC(=O)N/N=C\c1ccc([N+](=O)[O-])s1 | 20.9% (inactive) |
| CCOc1ccccc1OCC(=O)Nc1ccccc1C(=O)NC1CC1 | 9.29% (inactive) |
| O=C(CN1CCCC1)N1CCN(c2ccccc2)CC1 | 3.2% (inactive) |
| COC(=O)N/N=C/c1ccc(/C=N/NC(=O)OC)cc1 | 48.6% (inactive) |
| CCn1c(C)nc2c1C(=O)c1ccccc1C2=O | 99.7% (active) |
| Cc1[nH]n(-c2ccccc2)c(=O)c1/C=N/NC(=O)c1ccoc1C | 17.4% (inactive) |
| CCn1c(O)c2ccc(C(=O)N=NC(=O)c3cccnc3)cc2c1O | 52.5% (active) |
| COc1cccc(CC2(CO)CCCN(Cc3ccc(OC(F)F)cc3)C2)c1 (stereo not drawn) | 13.4% (inactive) |
| COc1cc(-c2nnc(NC(=O)C3=COCCO3)o2)cc(OC)c1OC | 4.19% (inactive) |
| O=C(Nc1cccc(S(=O)(=O)N2CCCC2)c1)c1cncc(Br)c1 | -1.91% (inactive) |
| CN(C(=O)CSc1nnc(-c2n[nH]c3ccccc23)o1)c1ccccc1 | 91.9% (active) |
| COc1ccc(Nc2oc(-c3ccccc3Cl)nc2C#N)cc1 | 29.4% (inactive) |
| Cc1ccc(C(=O)OCC(=O)N2CCCCCC2)cc1S(=O)(=O)N1CCOCC1 | 24.3% (inactive) |
| O=C(COC(=O)CSc1ccccc1)Nc1ccc(F)cc1F | 13.6% (inactive) |
| O=C(O)C1CCCCC1C(=O)N1CCN(S(=O)(=O)c2ccc(F)cc2)CC1 (stereo not drawn) | 7.06% (inactive) |
| O=C(Nc1cccc(S(=O)(=O)N2CCCCC2)c1)c1cncc(Br)c1 | -0.59% (inactive) |
| CCCCNC(=O)C(C)N(CCN(C)C)C(=O)CCCN1C(=O)NC(c2ccc(Cl)cc2)C(C(=O)OCc2ccccc2)=C1C (stereo not drawn) | 13.9% (inactive) |
| Cc1ccc(C(=O)c2c(NC(=O)c3ccccc3)sc(C)c2C)cc1 | 21.9% (inactive) |
| COc1ccc(-c2nnc(NC(=O)CS(=O)(=O)c3ccc(Cl)cc3)o2)c(OC)c1 | 47.9% (active) |
| CC(=O)N1CCCc2cc(S(=O)(=O)N3CCCC(C(=O)NCc4ccc(Cl)cc4)C3)ccc21 (stereo not drawn) | 10.5% (inactive) |
| Cc1ccc(CNC(=O)CCNS(=O)(=O)c2cccc3nonc23)cc1 | 9.03% (inactive) |
| CCC(CO)Oc1cc(NC(=O)c2cccc(F)c2)c2ncn(C(C)C)c2c1 (stereo not drawn) | 10.7% (inactive) |

| Compound | inhibition |
| --- | --- |
| Cc1cc(NC(=O)c2cccc(N3C(=O)CCC3=O)c2)no1 | 11.9% (inactive) |
| Cc1ccc(OCc2cc(C(=O)N(C)CCc3ccccc3)no2)cc1C | 27.7% (inactive) |
| O=C1CSc2ccc(C(=O)NCc3ccccn3)cc2N1 | 3.47% (inactive) |
| c1ccc(-c2cc(-c3ccccc3)[nH]n2)cc1 | 10.7% (inactive) |
| CCOC(=O)c1ccc(NNC(C)=O)c([N+](=O)[O-])c1 | 26.7% (inactive) |
| Cc1ccc(S(=O)(=O)N2CCCCC2)cc1NC(=O)CCNC(=O)c1ccccc1 | 2.26% (inactive) |
| CC(=O)Oc1ccccc1C(=O)Nc1ncc([N+](=O)[O-])s1 | 86% (active) |
| Cc1ccc(C)c(NS(=O)(=O)c2c(C)[nH]c(C)c2C(=O)N2CCCCC2)c1 | 49.2% (active) |
| O=C(NCC1CCCO1)c1cc(-c2ccccc2)nc2ccccc12 (stereo not drawn) | -0.29% (inactive) |
| COc1ccc(-c2cc(C(=O)N(C)Cc3ccc(OC)c(OC)c3OC)c3ccccc3n2)cc1OC | 39.4% (inactive) |
| Cc1noc(C)c1NC(=O)Nc1cccc2c1O[C@H](CN(C)C(=O)Nc1ccccc1)[C@@H](C)CN([C@H](C)CO)C2=O | 6.95% (inactive) |
| Cc1cccc(NS(=O)(=O)c2cccc(C(=O)NNC(=O)c3ccccc3O)c2)c1 | 29.7% (active) |
| Cc1n[nH]c(=O)c2c(NC(=O)COC(=O)c3ncc(Cl)c(Cl)c3Cl)oc(C)c12 | 52.6% (active) |
| CC(=O)N1c2ccccc2N(Cc2ccc([N+](=O)[O-])cc2)C(=O)C1(C)C | 15.5% (inactive) |
| COc1ccc(C(CNC(=O)c2cccc(S(=O)(=O)Nc3ccccc3Cl)c2)N2CCOCC2)cc1 (stereo not drawn) | 34.6% (active) |
| Cc1ccc(S(=O)(=O)N2CCN(CC(=O)N/N=C/c3cc([N+](=O)[O-])ccc3Cl)CC2)cc1 | 19.3% (inactive) |
| Cc1ccc(C(=O)NCC(=O)NC2CC2)cc1 | -0.69% (inactive) |
| CCCN=C1N(C)C[C@@H]2[C@@H]3C(=O)N(Cc4ccccc4)C(=O)[C@@H]3[C@](C)(C(=O)OC)N12 | 3.52% (inactive) |
| O=C(NCCC(=O)N1O[C@@H]2C=C[C@H]1C2)OCC1c2ccccc2-c2ccccc21 | 7.51% (inactive) |
| CN(C)CCNC(=O)/C(=C/c1cccc([N+](=O)[O-])c1)NC(=O)c1ccccc1 | 12.9% (inactive) |
| CCOC(=O)C(C)Oc1cccc2c(=O)n(CC(=O)NCCc3ccc(OC)c(OC)c3)ccc12 (stereo not drawn) | 37% (active) |
| CC(C)OCCCNC(=O)c1cc(Sc2ccc(F)cc2)nc2ccccc12 | 23.4% (inactive) |

| Compound | inhibition |
| --- | --- |
| CCOc1cc(NC(=S)NCCCOC)c(OCC)cc1NC(=O)c1ccco1 | 11.1% (inactive) |
| COc1ccccc1N1CC(C(=O)Nc2ccc(S(=O)(=O)N3CCOCC3)cc2)CC1=O (stereo not drawn) | 91.1% (active) |
| CCOc1ccccc1Nc1ccc2nonc2c1[N+](=O)[O-] | 20% (inactive) |
| COc1ccc(CNC(=O)c2c(C)cc(=O)oc2C)cc1OC | 8.87% (inactive) |
| Cc1noc(C)c1S(=O)(=O)N(CC(=O)NCc1ccc(Cl)cc1)c1ccc2c(c1)OCO2 | 80.7% (active) |
| Cc1cccc(C)c1OC(=O)CSc1nnc(-c2ccccc2)o1 | 27.6% (inactive) |
| CC(C)(C)c1ccc(C(=O)NCC(=O)OCN2C(=O)c3ccccc3C2=O)cc1 | -0.82% (inactive) |
| CCN1C[C@@H]2[C@@H]3C(=O)N(Cc4ccccc4)C(=O)[C@@H]3[C@](Cc3ccccc3)(C(=O)OC)N2C1=NC1CCCCC1 | 5.88% (inactive) |
| C=CC[C@@H](CC(=O)N[C@H](CO)Cc1ccccc1)C(=O)N[C@@H](COC(=O)[C@@H](CC=C)Cc1ccc(F)cc1)Cc1c[nH]c2ccccc12 | 5.38% (inactive) |
| CC(C)OC(=O)c1c(NC(=O)c2ccco2)sc2c1CCCC2 | 12.4% (inactive) |
| COc1ccc(CCn2c(NCCCN3CCOCC3)nc3c2c(=O)[nH]c(=O)n3C)cc1 | 101% (active) |
| C[C@@H](CN1CCC[C@H]1CN1C(N)=NC[C@@H]1Cc1ccccc1)N1C[C@@H](Cc2ccccc2)N(CCCC2CCCC2)C1=N | 11.4% (inactive) |
| COc1cc(OC)cc(C(=O)NNC(=O)Cc2cccs2)c1 | 1.69% (inactive) |
| CC(OC(=O)c1cc2ccccc2[nH]1)C(=O)N(C)c1ccccc1 (stereo not drawn) | 5.48% (inactive) |
| Cc1ccc(CNC(=O)COC(=O)C2CCC2)cc1 | 8.9% (inactive) |
| CC(=O)c1ccc(-c2nnc(CCC(=O)N(C)Cc3cnc4ccccn34)o2)s1 | 40.1% (active) |
| Cc1nc2ccccc2n1CC(O)c1ccccc1 (stereo not drawn) | 17.1% (inactive) |
| C=C(C)C(=O)Nc1cccc(C(C)=O)c1 | 8.59% (inactive) |
| COc1ccc2[nH]c3c(c2c1)CCN1C(=O)C(CC(=O)NCc2cccc(C(F)(F)F)c2)C[C@H](C(=O)N2CCOCC2)[C@@]31C (stereo partly drawn) | 13% (inactive) |
| Nc1ncnc2c1ncn2[C@@H]1O[C@H](CNCc2cccn2-c2nccs2)[C@@H](O)[C@H]1O | 5.52% (inactive) |
| CC1CCCCN1CCCNC(=O)Cn1ncc2c([nH]c3ccccc32)c1=O (stereo not drawn) | 4.31% (inactive) |
| CCC(C)c1ccc(NC(=O)COC(=O)C2CCCC2)cc1 (stereo not drawn) | 5.25% (inactive) |

| Compound | inhibition |
| --- | --- |
| Cc1c(Br)ccc(NC(=O)COc2ccccc2C(N)=O)c1C | 1.89% (inactive) |
| O=c1[nH]c(-c2cccs2)nc2ccccc12 | 42.7% (inactive) |
| Cc1c(C(=O)OC(C)C)sc(NC(=O)c2cccnc2)c1C#N | 54.5% (inactive) |
| O=C(C1CC1)N1N=C2CCCCC2C1(O)C(F)(F)F (stereo not drawn) | 5.9% (inactive) |
| CC(Sc1nncn1C)C(=O)NCCC1=CCCCC1 (stereo not drawn) | 5.26% (inactive) |
| Cc1ccc(S(=O)(=O)N2CCN(c3ncnc4ccccc34)CC2)cc1 | 25.9% (inactive) |
| COc1ccc(-c2sc3ccccc3c2-c2ccc(OCCN3CCOCC3)cc2)cc1 | -1.97% (inactive) |
| Cc1cc2nc3c(=O)n(Cc4ccccc4)c(=O)[nH]c3nc2cc1N | 14.8% (inactive) |
| CCN(CC)S(=O)(=O)c1ccc(N2CCCC2)c(NC(=O)c2ccc([N+](=O)[O-])o2)c1 | 25.5% (inactive) |
| COc1ccc(C(=O)COC(=O)c2ccc([N+](=O)[O-])s2)cc1OC | 38.5% (active) |
| COc1cc(OC)c(NC(=O)c2ccc(Br)o2)cc1Cl | 81.8% (active) |
| C=CCC[C@H](Cc1ccc(F)cc1)C(=O)OC[C@@H](NC(=O)[C@@H](CC=C)CC(=O)N[C@H](CO)Cc1ccccc1)C(C)(C)C | -2.5% (inactive) |
| COc1cccc(CC2(CO)CCCN(CC3=Cc4cc(OC)ccc4OC3)C2)c1 (stereo not drawn) | 25.7% (inactive) |
| CC(OC(=O)c1c(F)cccc1F)C(=O)NCCC1=CCCCC1 (stereo not drawn) | 6.17% (inactive) |
| Cc1ccc(S(=O)(=O)N2CCCC(C(=O)N3CCN(C)CC3)C2)cc1 (stereo not drawn) | 16.7% (inactive) |
| Nc1[nH][nH]c(=O)c1N=Nc1ccc2c(c1)OCO2 | 84.8% (active) |
| Cc1ccc(NC(=O)c2sccc2C)cc1[N+](=O)[O-] | 14.5% (inactive) |
| COc1cc2ccccc2cc1C(=O)Nc1ccc(NC(=O)c2cccs2)cc1 | 10.3% (inactive) |
| Nc1nc(COC(=O)CCC(=O)c2ccc(Cl)cc2)nc(Nc2ccccc2)n1 | 37.4% (active) |
| CC(C)(C)OC(=O)C1=C(CO)CS[C@@H]2[C@H](NC(=O)Cc3ccccc3)C(=O)N12 | 17.7% (inactive) |
| N#CC(=C1CCCC1)c1nc(-c2ccc(Cl)cc2)cs1 | 20.1% (inactive) |
| Cc1cccn2c(=O)c3cc(C(=O)NCC4CCCO4)c(=N)n(Cc4ccc(F)cc4)c3nc12 (stereo not drawn) | 41.5% (inactive) |
